Reference: ChEMBL document CHEMBL2218924, “A broad activity screen in support of a chemogenomic map for kinase signalling research and drug discovery” (Biochem J, 2013)

Assays:
[1] = target: T1, Serine/threonine-protein kinase BRSK1 (Homo sapiens) (UniProt Q8TDC3); conditions: at 1 µM
T1 sequence (whole entry): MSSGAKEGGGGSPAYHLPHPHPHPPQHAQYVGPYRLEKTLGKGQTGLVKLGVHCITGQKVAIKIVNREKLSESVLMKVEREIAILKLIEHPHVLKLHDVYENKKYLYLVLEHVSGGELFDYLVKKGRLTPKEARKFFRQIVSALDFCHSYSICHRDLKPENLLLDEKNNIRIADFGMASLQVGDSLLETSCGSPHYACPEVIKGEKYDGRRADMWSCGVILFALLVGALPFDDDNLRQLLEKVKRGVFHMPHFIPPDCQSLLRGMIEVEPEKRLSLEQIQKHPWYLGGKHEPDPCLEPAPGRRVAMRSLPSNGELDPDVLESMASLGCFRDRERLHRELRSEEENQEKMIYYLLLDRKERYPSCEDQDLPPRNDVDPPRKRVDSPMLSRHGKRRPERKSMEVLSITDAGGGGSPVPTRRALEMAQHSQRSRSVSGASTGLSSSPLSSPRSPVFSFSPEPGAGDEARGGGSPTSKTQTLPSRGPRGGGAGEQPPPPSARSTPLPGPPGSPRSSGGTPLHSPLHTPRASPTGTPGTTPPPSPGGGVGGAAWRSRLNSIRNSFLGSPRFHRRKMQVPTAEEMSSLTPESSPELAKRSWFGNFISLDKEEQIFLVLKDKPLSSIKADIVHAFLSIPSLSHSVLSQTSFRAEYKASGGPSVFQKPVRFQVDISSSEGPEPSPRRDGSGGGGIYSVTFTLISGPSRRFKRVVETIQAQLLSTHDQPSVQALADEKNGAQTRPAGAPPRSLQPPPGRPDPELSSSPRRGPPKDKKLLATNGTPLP

[2] = target: T1, Serine/threonine-protein kinase BRSK1 (Homo sapiens); conditions: at 10 µM
[3] = target: T2, Serine/threonine-protein kinase BRSK2 (Homo sapiens) (UniProt Q8IWQ3); conditions: at 1 µM
T2 sequence (whole entry): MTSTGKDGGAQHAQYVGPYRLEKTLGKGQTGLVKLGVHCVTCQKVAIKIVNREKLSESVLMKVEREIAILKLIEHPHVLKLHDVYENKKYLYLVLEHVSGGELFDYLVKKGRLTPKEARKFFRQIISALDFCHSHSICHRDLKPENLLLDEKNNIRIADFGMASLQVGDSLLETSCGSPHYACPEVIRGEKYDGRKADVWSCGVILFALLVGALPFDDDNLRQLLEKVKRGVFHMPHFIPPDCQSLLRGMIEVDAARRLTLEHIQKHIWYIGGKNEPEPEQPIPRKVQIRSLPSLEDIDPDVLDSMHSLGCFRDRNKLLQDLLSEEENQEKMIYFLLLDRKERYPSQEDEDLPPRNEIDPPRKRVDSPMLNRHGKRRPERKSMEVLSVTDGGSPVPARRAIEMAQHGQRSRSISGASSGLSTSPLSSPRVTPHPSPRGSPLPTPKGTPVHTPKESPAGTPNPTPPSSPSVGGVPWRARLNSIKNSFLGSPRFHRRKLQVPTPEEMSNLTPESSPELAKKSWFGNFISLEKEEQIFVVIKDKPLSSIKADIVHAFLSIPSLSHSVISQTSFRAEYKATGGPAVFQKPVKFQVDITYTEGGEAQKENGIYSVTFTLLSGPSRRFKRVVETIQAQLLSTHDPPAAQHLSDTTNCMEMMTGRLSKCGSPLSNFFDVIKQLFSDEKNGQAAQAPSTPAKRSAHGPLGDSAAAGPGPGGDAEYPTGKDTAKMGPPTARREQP

[4] = target: T2, Serine/threonine-protein kinase BRSK2 (Homo sapiens); conditions: at 10 µM
[5] = target: T3, Cyclin-dependent kinase 1/cyclin B1 (Homo sapiens) (UniProt P06493+P14635); conditions: at 1 µM
T3 sequence (P06493 whole entry, looked up): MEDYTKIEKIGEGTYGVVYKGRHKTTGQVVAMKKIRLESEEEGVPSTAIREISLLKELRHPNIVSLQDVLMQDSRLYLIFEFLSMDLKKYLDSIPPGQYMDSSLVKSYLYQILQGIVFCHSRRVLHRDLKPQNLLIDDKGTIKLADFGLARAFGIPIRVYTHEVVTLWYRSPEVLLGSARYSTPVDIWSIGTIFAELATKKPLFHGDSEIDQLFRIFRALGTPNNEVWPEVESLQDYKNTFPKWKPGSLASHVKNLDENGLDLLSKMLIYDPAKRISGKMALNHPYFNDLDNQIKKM
T3 sequence (P14635 whole entry, looked up): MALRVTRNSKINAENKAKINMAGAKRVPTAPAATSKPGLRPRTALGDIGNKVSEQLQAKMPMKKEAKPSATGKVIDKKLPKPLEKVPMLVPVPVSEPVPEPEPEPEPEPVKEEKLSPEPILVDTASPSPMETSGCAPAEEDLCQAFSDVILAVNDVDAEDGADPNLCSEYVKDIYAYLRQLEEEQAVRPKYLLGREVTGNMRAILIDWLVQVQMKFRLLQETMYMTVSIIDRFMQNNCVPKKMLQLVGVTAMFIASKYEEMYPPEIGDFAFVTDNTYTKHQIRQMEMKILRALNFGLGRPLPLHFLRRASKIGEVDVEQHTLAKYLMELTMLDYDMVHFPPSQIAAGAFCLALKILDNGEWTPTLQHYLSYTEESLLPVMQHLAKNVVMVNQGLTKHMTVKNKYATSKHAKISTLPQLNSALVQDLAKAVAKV

[6] = target: T3, Cyclin-dependent kinase 1/cyclin B1 (Homo sapiens); conditions: at 10 µM
[7] = target: T4, Cyclin-dependent kinase 2/cyclin A (Homo sapiens) (UniProt P24941+P20248+P78396); conditions: at 1 µM
[8] = target: T4, Cyclin-dependent kinase 2/cyclin A (Homo sapiens); conditions: at 10 µM
[9] = target: T5, Cyclin-dependent kinase 2/cyclin E (Homo sapiens) (UniProt P24864+P24941+O96020); conditions: at 1 µM
[10] = target: T5, Cyclin-dependent kinase 2/cyclin E (Homo sapiens); conditions: at 10 µM

Structure (SMILES) | residual activity [1] [%] | residual activity [2] [%] | residual activity [3] [%] | residual activity [4] [%] | residual activity [5] [%] | residual activity [6] [%] | residual activity [7] [%] | residual activity [8] [%] | residual activity [9] [%] | residual activity [10] [%]
NC(=O)Nc1sc(-c2ccc(F)cc2)cc1C(N)=O | 55 | 15 | 83 | 18 | 100 | 57 | 59 | 21 | 79 | 26
Cn1c2ccccc2c2c3c(c4c5ccccc5n(CCC#N)c4c21)CNC3=O | 6 | 6 | 7 | 6 | 20 | 18 | 22 | 17 | 7 | 12
O=c1cc(N2CCOCC2)oc2c1ccc1ccccc12 | 91 | 96 | 102 | 108 | 106 | 91 |  | 87 | 95 | 97
COc1cc2nccc(Oc3ccc(NC(=S)NC(=O)c4ccccc4C)cc3)c2cc1OC | 100 | 56 | 89 | 89 |  |  |  |  |  | 
CC(C)(C)n1nc(Cc2cccc3ccccc23)c2c(N)ncnc21 | 90 | 91 | 111 | 98 | 106 | 92 | 130 | 57 | 107 | 69
O=C1C(Cl)=C(N2C(=O)CCC2=O)C(=O)c2ccccc21 | 82 | 79 | 118 | 92 |  |  | 86 | 89 | 95 | 98
NC(=O)c1ccc(-c2nc(-c3ccc4c(c3)OCCO4)c(-c3ccccn3)[nH]2)cc1 | 99 | 77 | 119 | 97 |  |  | 96 | 85 | 92 | 87
Cc1cc(C)c(/C=C2\C(=O)Nc3ccccc32)[nH]1 | 75 | 57 | 100 | 48 |  |  |  |  |  | 
CCCC(=O)Oc1ccc2[nH]c(C(=O)c3cc4ccccc4[nH]3)cc2c1 | 90 | 91 | 96 |  |  |  | 133 | 99 | 105 | 95
O=C(O)/C=C/c1cc(Br)c(Br)c(Br)c1Br | 103 | 49 | 91 | 45 | 109 | 56 |  | 67 | 100 | 91
CN(C)S(=O)(=O)c1ccc2c(c1)/C(=C/c1cc3c([nH]1)CCCC3)C(=O)N2 | 97 | 75 | 40 | 50 | 88 | 95 | 87 | 77 | 96 | 97
CC(C)(C)c1nc2c3ccc(F)cc3c3c(=O)[nH]ccc3c2[nH]1 | 32 | 7 | 13 | 4 |  |  |  |  |  | 
COc1ccc2c(c1)c(C1=C(c3c[nH]c4ccccc34)C(=O)NC1=O)cn2CCCN(C)C | 41 | 48 | 67 | 31 | 104 |  | 112 | 70 | 100 | 
O=C1NC(=O)C(c2c[nH]c3ccccc23)=C1c1c[nH]c2ccccc12 | 27 | 35 | 73 | 35 |  | 39 | 97 | 19 | 79 | 30
O=C(CCCc1ccc(-c2ccccc2F)cc1)Nc1ccc(O)cc1 | 102 | 83 | 107 | 105 |  |  | 96 | 98 | 101 | 92
O=C(c1ccccc1)c1ccc(N2CCOCC2)cc1O | 83 | 119 | 112 | 113 |  | 94 | 119 | 72 |  | 
O=C1Nc2ccc(Cl)cc2/C1=C/c1cc(Cl)c(O)c(Cl)c1 | 40 | 29 | 86 | 47 | 95 | 97 | 118 | 79 | 95 | 97
CC(C)c1nn(-c2c(Cl)cccc2Cl)c2nc(Cc3ccc(OCCO)cc3)[nH]c(=O)c12 | 70 | 78 |  | 93 | 3 | 0 | 0 | 0 | -1 | -3
O=C(NC(NC(=S)Nc1ccc(F)c([N+](=O)[O-])c1)C(Cl)(Cl)Cl)C(c1ccccc1)c1ccccc1 (centres undefined) | 91 | 63 | 93 | 73 |  |  |  | 96 | 90 | 77
N#C/C(=C1/Nc2ccccc2S1)c1ccnc(NCCc2cccnc2)n1 | 80 | 45 | 96 | 29 |  |  | 81 | 33 |  | 
Nc1ncnc2[nH]nc(Nc3ccc(F)cc3)c12 | 74 | 18 | 65 | 12 |  | 21 |  | 49 | 91 | 59
CC(C)[C@H](CO)Nc1nc(Nc2cc(N)cc(Cl)c2)c2ncn(C(C)C)c2n1 | 91 | 75 |  |  |  |  |  |  |  | 
Nc1ncnc2c1cnn2-c1ccccc1 | 23 | 23 | 97 | 54 |  |  | 125 | 94 | 98 | 
O=C(c1cc2cc(O)ccc2[nH]1)c1cc2cc(O)ccc2[nH]1 | 5 | 7 | 37 | 6 | 60 | 15 | 78 | 9 | 50 | 13
O=C1NC(=O)c2c1c1c3ccccc3[nH]c1n1cncc21 | 32 | 25 | 23 | 17 | 83 | 53 | 64 | 61 | 58 | 35
